According to PubChem BioAssay AID521 (Sanford-Burnham Center for Chemical Genomics, 2006):
In all, about 110,000 compounds went through this assay and about 730 (0.66%) were called active. Many of the other results were omitted from the sample, so actives are more common in it than they were. A number with no mark means an inactive call. Cut-off read from the data, not from the text of the source: active = inhibition above about 50%; inconclusive = no clear call, values can overlap the other calls; inactive = below that.

These compounds were tested against Tyrosine-protein phosphatase non-receptor type 7 (Homo sapiens) (UniProt P35236) (assay: inhibitors of human HePTP phosphatase, primary screen, biochemical, absorbance, leukemia target (AID 521;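 note: plate controls were vehicle for no effect and reference inhibitor for full effect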)). Conditions: recombinant HePTP phosphatase activity, OD absorbance; at 20 µM; stronger effect = higher value.
Sequence of Tyrosine-protein phosphatase non-receptor type 7 (Homo sapiens) (P35236 whole entry, looked up): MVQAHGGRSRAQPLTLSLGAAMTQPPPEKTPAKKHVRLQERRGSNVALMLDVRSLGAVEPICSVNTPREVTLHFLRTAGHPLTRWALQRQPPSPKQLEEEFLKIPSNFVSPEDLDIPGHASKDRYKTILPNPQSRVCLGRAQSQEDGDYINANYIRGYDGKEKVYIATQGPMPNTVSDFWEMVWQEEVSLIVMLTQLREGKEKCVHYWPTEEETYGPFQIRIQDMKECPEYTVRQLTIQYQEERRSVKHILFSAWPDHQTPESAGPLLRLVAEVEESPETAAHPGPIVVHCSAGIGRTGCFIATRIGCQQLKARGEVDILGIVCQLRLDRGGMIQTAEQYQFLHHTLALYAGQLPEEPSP

Question: For `C=CCN1C(=O)/C(=C\c2cccn2-c2cccc([N+](=O)[O-])c2)C(=O)NC1=S`, which inhibition is on record?
Answer: The inhibition was 98.9% (active).

Question: For `CCOc1cc(C=C2C(=O)NC(=O)NC2=O)cc(Br)c1OCCOc1ccccc1C`, which inhibition is on record?
Answer: Its inhibition is 3.9%.

Question: How did the inhibition turn out when `COc1cccc(CN2CCN(C(=O)COc3ccccc3)CC2)c1OC` was run?
Answer: Its inhibition is 3.3%.

Question: With `CCOP(=O)(OCC)C(=C(Cl)Cl)C(C(=O)OC)C(=O)OC` as the compound, how does the inhibition read?
Answer: Its inhibition is 11.5%.

Question: Which inhibition does the source give for `C=CCSc1nc2ccccc2c(=O)n1-c1ccccc1OC` here?
Answer: Its inhibition is 11.5%.
